In PubChem BioAssay (EPA / NIEHS):
Activity calls are given as the source filed them. Rule for the calls: active = hit-call score of the fitted dose curve at least 0.9, where 1 is the maximum; inactive = score below 0.9.

Assays:
[1] = read-out: Interleukin-1 alpha (IL1a), IL1A (gene 3552); assay: BSK_KF3CT_IL1a: BioMAP Diversity Plus: KF3CT Assay for Interleukin-1 alpha (IL1a) Biomarker Activity (AID 2283070); details: primary human keratinocytes with fibroblasts; actives raise or lower the signal
In short: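 Readout is IL-1a level by ELISA, compared bidirectionally with DMSO as baseline. Cells: human keratinocytes co-cultured with foreskin fibroblasts, harvested 24 h post-dose.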

[2] = read-out: TIMP metallopeptidase inhibitor 2 (TIMP2), TIMP2 (gene 7077); assay: BSK_KF3CT_TIMP2: BioMAP Diversity Plus: KF3CT Assay for TIMP metallopeptidase inhibitor 2 (TIMP2) Biomarker Activity (AID 2283071); details: primary human keratinocytes with fibroblasts; actives raise or lower the signal
In short: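 Chemicals were dosed onto human skin primary co-cultures of keratinocytes and foreskin fibroblasts, and TIMP-2 was measured by ELISA after 24 hours. Activity in either direction was fitted relative to DMSO.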

[3] = read-out: Transforming growth factor beta 1 (TGFb1), TGFB1 (gene 7040); assay: BSK_KF3CT_TGFb1: BioMAP Diversity Plus: KF3CT Assay for Transforming growth factor beta 1 (TGFb1) Biomarker Activity (AID 2283072); details: primary human keratinocytes with fibroblasts; actives raise or lower the signal
In short: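 KF3CT co-culture (keratinocytes + fibroblasts), 24 h exposure → TGF-b1 ELISA → bidirectional fit, DMSO = baseline. Parallel SRB total-protein staining (0.1% SRB, 10% TCA fixation, 560 nm) for cytotoxicity.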

[4] = read-out: C-C motif chemokine 2 (Homo sapiens) (UniProt P13500); assay: BSK_KF3CT_MCP1: BioMAP Diversity Plus: KF3CT Assay for Monocyte Chemoattractant Protein 1 (MCP1/CCL2) Biomarker Activity (AID 2283073); details: primary human keratinocytes with fibroblasts; actives raise or lower the signal
In short: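 Keratinocytes and foreskin fibroblasts were co-cultured, dosed with chemical, and sampled 24 h later. MCP-1 was quantified by ELISA, and the endpoint was analyzed with bidirectional fitting using DMSO as negative control.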

[5] = read-out: Matrix Metallopeptidase 9 (MMP9), MMP9 (gene 4318); assay: BSK_KF3CT_MMP9: BioMAP Diversity Plus: KF3CT Assay for Matrix Metallopeptidase 9 (MMP9) Biomarker Activity (AID 2283074); details: primary human keratinocytes with fibroblasts; actives raise or lower the signal;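 for AC50: MMP9 protein level quantified by ELISA in the co-culture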
In short: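 Values come from bidirectional fitting relative to DMSO of MMP-9 levels, which were measured by ELISA. Measurements were taken 24 h after chemical dosing of a keratinocyte and foreskin fibroblast co-culture.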

[6] = read-out: urokinase plasminogen activator (uPA), PLAU (gene 5328); assay: BSK_KF3CT_uPA: BioMAP Diversity Plus: KF3CT Assay for urokinase plasminogen activator (uPA) Biomarker Activity (AID 2283075); details: primary human keratinocytes with fibroblasts; actives raise or lower the signal
In short: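 Values derive from bidirectional fitting against DMSO controls. Keratinocyte/foreskin fibroblast co-cultures received chemical; 24 h later uPA was detected by ELISA, with SRB total-protein staining in parallel wells for overt cytotoxicity.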

[7] = read-out: CD40, CD40 (gene 958); assay: BSK_LPS_CD40: BioMAP Diversity Plus: LPS Assay for CD40 Biomarker Activity (AID 2283076); details: primary human HUVEC with PBMC; actives raise or lower the signal
In short: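 CD40 signal, measured by ELISA, is fitted in both directions relative to DMSO vehicle. The system is an LPS-driven human vascular primary co-culture of endothelial cells and PBMC, sampled 24 h after compound addition.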

[8] = read-out: E-selectin (Homo sapiens) (UniProt P16581); assay: BSK_LPS_Eselectin: BioMAP Diversity Plus: LPS Assay for Eselectin Biomarker Activity (AID 2283077); details: primary human HUVEC with PBMC; actives raise or lower the signal
In short: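 Signal of E-selectin, detected by ELISA, served as the endpoint; cells were umbilical vein endothelium with PBMC, read 24 h after treatment. DMSO defined baseline, and both increases and decreases were fitted.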

[9] = read-out: Interleukin-8 (IL8), CXCL8 (gene 3576); assay: BSK_LPS_IL8: BioMAP Diversity Plus: LPS Assay for Interleukin-8 (IL8) Biomarker Activity (AID 2283078); details: primary human HUVEC with PBMC; actives raise or lower the signal
In short: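 Endothelial cells and PBMC from human donors are co-cultured, treated with chemicals and LPS, then assayed for IL-8 by ELISA after 24 h. Parallel SRB staining (0.1% SRB after 10% TCA fixation, 560 nm) flags cytotoxicity.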

[10] = read-out: Interleukin-1 alpha (IL1a), IL1A (gene 3552); assay: BSK_LPS_IL1a: BioMAP Diversity Plus: LPS Assay for Interleukin-1 alpha (IL1a) Biomarker Activity (AID 2283080); details: primary human HUVEC with PBMC; actives raise or lower the signal
In short: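 Measured: IL-1 alpha via ELISA at 24 h in LPS-activated human umbilical vein endothelium–PBMC co-culture. Baseline: DMSO, bidirectional fitting.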

[11] = read-out: Monocyte Chemoattractant Protein-1 (MCP1), CCL2 (gene 6347); assay: BSK_LPS_MCP1: BioMAP Diversity Plus: LPS Assay for Monocyte Chemoattractant Protein-1 (MCP1) Biomarker Activity (AID 2283081); details: primary human HUVEC with PBMC; actives raise or lower the signal;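 for AC50: secreted MCP-1 protein quantified by ELISA in culture supernatant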
In short: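 LPS-stimulated HUVEC/PBMC co-culture; chemical, 24 h; MCP-1 by ELISA; bidirectional fit vs DMSO; cytotoxicity via SRB (0.1% stain, 10% TCA fix, 560 nm) in parallel wells.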

[12] = BSK_LPS_PGE2: BioMAP Diversity Plus: LPS Assay for Prostaglandin E2 (PGE2) Biomarker Activity (AID 2283082); details: primary human HUVEC with PBMC; actives raise or lower the signal;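 for AC50: secreted prostaglandin E2 measured by ELISA in LPS-stimulated co-culture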
In short: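 Compounds were added to the LPS co-culture of endothelium and PBMC, and PGE2 was measured by ELISA after 24 h. Responses in either direction were fitted with DMSO as baseline.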

[13] = read-out: Macrophage colony-stimulating factor (MCSF), CSF1 (gene 1435); assay: BSK_LPS_MCSF: BioMAP Diversity Plus: LPS Assay for Macrophage colony-stimulating factor (MCSF) Biomarker Activity (AID 2283083); details: primary human HUVEC with PBMC; actives raise or lower the signal
In short: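 Compound is added to a human vascular primary co-culture of umbilical vein endothelium and blood mononuclear cells. After 24 h, M-CSF is quantified by ELISA. Signal changes are fitted in both directions against DMSO.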

[14] = read-out: Tissue Factor, F3 (gene 2152); assay: BSK_LPS_TissueFactor: BioMAP Diversity Plus: LPS Assay for Tissue Factor Biomarker Activity (AID 2283084); details: primary human HUVEC with PBMC; actives raise or lower the signal
In short: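 In this co-culture system of umbilical vein endothelium with PBMC, stimulated with LPS, cell-surface CD142 is detected by ELISA at 24 h. Endpoint values derive from bidirectional fitting, DMSO serving as baseline.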

[15] = read-out: Tumor necrosis factor (Homo sapiens) (UniProt P01375); assay: BSK_LPS_TNFa: BioMAP Diversity Plus: LPS Assay for Tumour Necrosis Factor alpha (TNFa) Biomarker Activity (AID 2283085); details: primary human HUVEC with PBMC; actives raise or lower the signal;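 for AC50: TNFa protein level quantified by ELISA in the co-culture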
In short: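 Cells (umbilical vein endothelium plus peripheral blood mononuclear cells) were dosed with chemical, incubated 24 h, then TNFa was quantified by ELISA; values derive from bidirectional fitting with DMSO as baseline.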

[16] = read-out: Vascular cell adhesion molecule 1 (VCAM1), VCAM1 (gene 7412); assay: BSK_LPS_VCAM1: BioMAP Diversity Plus: LPS Assay for Vascular cell adhesion molecule 1 (VCAM1) Biomarker Activity (AID 2283086); details: primary human HUVEC with PBMC; actives raise or lower the signal
In short: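 Cells are dosed in an LPS-stimulated endothelial/mononuclear co-culture and, after 24 h, VCAM-1 is quantified by ELISA. Activity in either direction is fitted relative to the DMSO negative control.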

[17] = read-out: CD40, CD40 (gene 958); assay: BSK_SAg_CD40: BioMAP Diversity Plus: SAg Assay for CD40 Biomarker Activity (AID 2283088); details: primary human HUVEC with PBMC; actives raise or lower the signal
In short: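 Fluorescence ELISA read-out of CD40 from umbilical vein endothelium plus peripheral blood mononuclear cells, sampled 24 h after dosing. Values come from bidirectional curve fitting with DMSO as baseline.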

[18] = read-out: CD69, CD69 (gene 969); assay: BSK_SAg_CD69: BioMAP Diversity Plus: SAg Assay for CD69 Biomarker Activity (AID 2283089); details: primary human HUVEC with PBMC; actives raise or lower the signal;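 for AC50: cell surface CD69 protein quantified by ELISA with fluorescence detection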
In short: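 Values derive from bidirectional fitting relative to DMSO vehicle. Cells: umbilical vein endothelium plus peripheral blood mononuclear cells, treated 24 h before fluorescent ELISA for CD69.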

[19] = BSK_LPS_SRB: Viability Assessment in the BioMAP Diversity Plus: LPS Assay (AID 2283079); details: primary human HUVEC with PBMC;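 note: total protein by sulforhodamine B absorbance as a cytotoxicity measure; measured one day after compound addition; fitted in both directions against DMSO so loss or gain of signal counts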
In short: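 Overt cytotoxicity was gauged by sulforhodamine B total-protein staining in a primary human vascular endothelial and mononuclear cell co-culture 24 h post-dosing. Activity was fitted in both directions relative to DMSO.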

[20] = read-out: CD38, CD38 (gene 952); assay: BSK_SAg_CD38: BioMAP Diversity Plus: SAg Assay for CD38 Biomarker Activity (AID 2283087); details: primary human HUVEC with PBMC; actives raise or lower the signal
In short: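 CD38 quantified by ELISA (fluorescence) in a superantigen-activated endothelial cell–PBMC co-culture at 24 h post-dose. Activity fitted in both directions relative to DMSO; parallel SRB and Alamar Blue cytotoxicity read-outs.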

Measured: AC50

Chain of Tumor necrosis factor (Homo sapiens) (P01375 whole entry, looked up): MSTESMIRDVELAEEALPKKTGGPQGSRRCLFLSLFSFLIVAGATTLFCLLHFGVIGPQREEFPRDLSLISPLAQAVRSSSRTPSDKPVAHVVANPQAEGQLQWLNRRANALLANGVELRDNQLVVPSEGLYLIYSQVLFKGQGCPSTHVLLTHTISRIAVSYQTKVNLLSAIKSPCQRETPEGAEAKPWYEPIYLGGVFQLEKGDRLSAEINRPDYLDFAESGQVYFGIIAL
Chain of E-selectin (Homo sapiens) (P16581 whole entry, looked up): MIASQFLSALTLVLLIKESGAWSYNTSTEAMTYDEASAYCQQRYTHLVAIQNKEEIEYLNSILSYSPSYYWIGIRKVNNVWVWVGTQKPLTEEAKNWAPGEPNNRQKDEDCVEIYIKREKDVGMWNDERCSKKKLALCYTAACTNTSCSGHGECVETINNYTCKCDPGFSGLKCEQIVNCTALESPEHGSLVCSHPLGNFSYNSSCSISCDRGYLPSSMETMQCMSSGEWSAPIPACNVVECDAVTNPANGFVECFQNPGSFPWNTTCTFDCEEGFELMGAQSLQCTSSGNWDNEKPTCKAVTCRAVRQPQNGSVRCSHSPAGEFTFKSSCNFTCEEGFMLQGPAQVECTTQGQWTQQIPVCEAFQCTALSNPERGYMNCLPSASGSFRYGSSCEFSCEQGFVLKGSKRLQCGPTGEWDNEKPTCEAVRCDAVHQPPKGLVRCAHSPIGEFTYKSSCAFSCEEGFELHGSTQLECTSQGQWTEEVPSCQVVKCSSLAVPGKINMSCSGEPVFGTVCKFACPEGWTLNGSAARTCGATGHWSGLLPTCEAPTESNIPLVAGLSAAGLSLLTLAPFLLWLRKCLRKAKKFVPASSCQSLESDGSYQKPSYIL

CCc1cccc(CC)c1N
not listed: [19] | [20]
inactive: all other assays above

C[C@@H](Oc1ccc(CNC(=O)c2cccnc2Oc2ccc3c(c2)OCO3)c(F)c1)C(=O)O
active: [15] 2.29 µM
not listed: [7] | [18]
inactive: all other assays above

CCCCOC(=O)c1ccccc1
not listed: [18]
inactive: all other assays above

COc1cc(C(C)C)c2c(c1)S(=O)(=O)N(COc1cc(=O)n3cccc(OCCN4CCCCC4)c3n1)C2=O
active: [1] 5 µM | [4] 2.78 µM | [5] 7.75 µM | [7] 6.39 µM | [8] 8.03 µM | [13] 5 µM | [16] 6.02 µM | [17] 5 µM
not listed: [18] | [19] | [20]
inactive: all other assays above

CCCCCCCC/C=C\CCCCCCCC(=O)OC[C@@H](O)[C@H]1OC[C@H](O)[C@H]1O
not listed: [7]
inactive: all other assays above

CC(C)c1nnc2ccc(-c3ocnc3-c3cc(F)ccc3F)cn12
active: [8] 0.248 µM | [9] 0.148 µM | [10] 0.148 µM | [11] 4.6 µM | [12] 0.346 µM | [14] 0.356 µM | [15] 0.148 µM | [16] 0.979 µM | [18] 3.59 µM
not listed: [7]
inactive: all other assays above

OC[C@H]1O[C@@H]2O[C@H]3[C@H](O)[C@@H](O)[C@@H](O[C@H]4[C@H](O)[C@@H](O)[C@@H](O[C@H]5[C@H](O)[C@@H](O)[C@@H](O[C@H]6[C@H](O)[C@@H](O)[C@@H](O[C@H]7[C@H](O)[C@@H](O)[C@@H](O[C@H]1[C@H](O)[C@H]2O)O[C@@H]7CO)O[C@@H]6CO)O[C@@H]5CO)O[C@@H]4CO)O[C@@H]3CO
not listed: [19] | [20]
inactive: all other assays above

CCCCCCCC1CCC(=O)O1 (centres undefined)
not listed: [20]
inactive: all other assays above

COCc1nnc(-c2ccc[n+]([O-])c2)n1-c1c(Cl)c(Cl)cc2[nH]c(=O)c(=O)[nH]c12
not listed: [19] | [20]
inactive: all other assays above

c1ccc(C(O[C@@H]2CCCN(CCc3ccc4c(c3)OCO4)C2)c2ccccc2)cc1
active: [2] 3.97 µM | [5] 32.2 µM | [7] 29.1 µM | [9] 20 µM | [19] 26.3 µM | [10] 12.5 µM | [13] 29.8 µM | [20] 30.6 µM | [17] 30.4 µM | [18] 30.3 µM
inactive: [1] | [3] | [4] | [6] | [8] | [11] | [12] | [14] | [15] | [16]

CCCC(CCC)C(=O)O
not listed: [18] | [20]
inactive: all other assays above

NC(=O)N(O)[C@@H]1COc2cc(OCc3ccccc3)ccc21
active: [12] 3.45 µM
not listed: [18]
inactive: all other assays above

CCCCCCCCCC
not listed: [18] | [20]
inactive: all other assays above

CCCCCCCCCCCCCCCCOS(=O)(=O)O
active: [1] 15.6 µM | [2] 19.5 µM | [3] 17.4 µM | [4] 16.8 µM | [5] 18.5 µM | [6] 15.6 µM | [20] 5.57 µM
not listed: [18]
inactive: all other assays above
